Data taken from PubChem BioAssay.
Calls of active or inactive are those of the source. Unless noted, the rule behind the calls is not given here.

Legend:
[1] = tested on: XIP peptide (Xip251-270) binding; experiment: small-molecule binders of XIP peptide, primary screen, biochemical, small-molecule microarray, fluorescence 635/667 nm, 0.1 µg/mL protein (AID 1182); conditions: fluorescent protein binding, 635 nm, higher = more signal, called active from +8 up or from −8 down
XIP peptide (Xip251-270) = experiment: small-molecule binders of XIP peptide, primary screen, biochemical, small-molecule microarray, fluorescence 635/667 nm, 0.5 µg/mL protein (AID 1183); conditions: small-molecule microarray binding, fluorescence 635 nm; higher = more signal
[2] = Plasmodium falciparum growth inhibition, primary screen, strain 3D7, DAPI fluorescence, 100 nL (AID 1184);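 note: parasites grown inside human red blood cells in medium with human serum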; conditions: P. falciparum 3D7 growth, 3 d, higher = more signal
[3] = target: Homeobox protein Hox-A13 (Mus musculus) (UniProt Q62424); experiment: inhibitors of HoxA13-DNA binding, primary screen, biochemical, fluorescence polarization, labeled oligonucleotide (AID 1185); conditions: 15 min, higher = more signal, called active from +8 up or from −8 down
Chain of Homeobox protein Hox-A13 (Mus musculus) (Q62424 whole entry, looked up): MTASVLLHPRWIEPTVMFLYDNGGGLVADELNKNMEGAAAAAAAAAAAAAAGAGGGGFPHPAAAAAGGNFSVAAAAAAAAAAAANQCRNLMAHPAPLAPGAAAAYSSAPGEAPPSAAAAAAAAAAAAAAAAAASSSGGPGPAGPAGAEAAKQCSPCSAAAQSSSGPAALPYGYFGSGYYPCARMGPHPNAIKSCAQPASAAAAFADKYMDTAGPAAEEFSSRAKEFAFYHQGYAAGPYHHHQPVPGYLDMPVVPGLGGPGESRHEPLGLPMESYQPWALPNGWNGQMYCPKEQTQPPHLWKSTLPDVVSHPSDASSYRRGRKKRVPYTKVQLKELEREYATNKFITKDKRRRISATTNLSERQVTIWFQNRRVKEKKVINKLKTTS

[4] = inhibitors of hydroxyurea-induced Chk1 phosphorylation, primary screen, imaging, HeLa, phospho-Chk1 antibody, percent positive cells (AID 1186); conditions: hydroxyurea-induced phospho-Chk1 immunofluorescence imaging, higher = more signal
[5] = inhibitors of hydroxyurea-induced Chk1 phosphorylation, primary screen, imaging, HeLa, phospho-Chk1 nuclear intensity (AID 1187); conditions: hydroxyurea-induced phospho-Chk1 immunofluorescence imaging, higher = more signal

NC(=O)NCC#Cc1ccc2c(c1)[C@]1(C(=O)N2)[C@H](C(=O)N2CCN(c3ncccn3)CC2)[C@H]2C(=O)O[C@H](c3ccccc3)[C@H](c3ccccc3)N2[C@@H]1c1ccc(OCCO)cc1
composite z-score [1]: -0.134 (inactive)
composite z-score (XIP peptide (Xip251-270)): 0.193
z-score [2]: -0.232
z-score [3]: -1.02 (inactive)
z-score [4]: -0.216 (inactive)
z-score [5]: -0.0071 (inactive)

C=CCNC(=O)[C@@H]1[C@H]2C(=O)O[C@H](c3ccccc3)[C@H](c3ccccc3)N2[C@H](c2ccc(OCCO)cc2)[C@@]12C(=O)N(C(=O)OCCOC)c1ccc(C#CCCO)cc12
composite z-score [1]: 0.649 (inactive)
composite z-score (XIP peptide (Xip251-270)): 0.69
z-score [2]: -1.56
z-score [3]: -1.19 (inactive)
z-score [4]: -0.604 (inactive)
z-score [5]: -0.826 (inactive)

COc1ccc(C(O)C2C=CC3C(=O)N(c4ccccc4)C(=O)C3N2Nc2ccccc2F)cc1 (stereo unspecified)
composite z-score [1]: 1.11 (inactive)
composite z-score (XIP peptide (Xip251-270)): 0.857
z-score [2]: 0.571
z-score [3]: -3.05 (inactive)
z-score [4]: -0.296 (inactive)
z-score [5]: -0.741 (inactive)

COc1cc(NN2C(C(O)C3CCCCC3)C=CC3C(=O)N(C)C(=O)C32)cc(OC)c1OC (stereo unspecified)
composite z-score [1]: 0.123 (inactive)
composite z-score (XIP peptide (Xip251-270)): 0.704
z-score [2]: -0.246
z-score [3]: -4.48 (inactive)
z-score [4]: 0.281 (inactive)
z-score [5]: 0.264 (inactive)

Cc1cccc([C@H]2C[C@H]3C(Br)=C[C@@H]2C(=O)[C@]32CO2)c1
composite z-score [1]: -0.409 (inactive)
composite z-score (XIP peptide (Xip251-270)): -0.848
z-score [2]: -0.528
z-score [3]: -1.65 (inactive)
z-score [4]: 0.139 (inactive)
z-score [5]: -0.0027 (inactive)

COCCOC(=O)N1C(=O)[C@@]2(c3cc(C#Cc4ccc(OC)cc4)ccc31)[C@H](c1ccc(OCCO)cc1)N1[C@H](c3ccccc3)[C@H](c3ccccc3)OC(=O)[C@H]1[C@@H]2C(=O)Nc1nc2ccccc2s1
composite z-score [1]: 0.968 (inactive)
composite z-score (XIP peptide (Xip251-270)): 0.414
z-score [2]: -0.817
z-score [3]: 1.31 (inactive)
z-score [4]: -0.007 (inactive)
z-score [5]: 0.254 (inactive)

C=CCC(OC(C)=O)[C@@H]1[C@@H](N(Cc2cc3ccccc3o2)C(=O)c2ccc(-c3ccccc3)cc2)c2cc(OCCCO)ccc2N1C(=O)Cc1ccc(OC)cc1 (stereo partly specified)
composite z-score [1]: 0.112 (inactive)
composite z-score (XIP peptide (Xip251-270)): 0.0332
z-score [2]: -0.846
z-score [3]: -1.8 (inactive)
z-score [4]: 0.754 (inactive)
z-score [5]: 0.0035 (inactive)

C=C(/C(=C/C[C@@H](OC(C)=O)c1ccc(OCCO)cc1)c1cc(C(=O)OC)ccc1OC)C(C)C
composite z-score [1]: 0.96 (inactive)
composite z-score (XIP peptide (Xip251-270)): 0.819
z-score [2]: -3
z-score [3]: -4.3 (inactive)
z-score [4]: 0.38 (inactive)
z-score [5]: 0.578 (inactive)

CC1(C)C(=O)C(c2ccccc2)=C2CN3C(=O)N(CCc4ccccc4)C(=O)C3(Cc3ccc(C(F)(F)F)cc3)C=C21 (stereo unspecified)
composite z-score [1]: 0.251 (inactive)
composite z-score (XIP peptide (Xip251-270)): 0.279
z-score [2]: -0.745
z-score [3]: -1.55 (inactive)
z-score [4]: 0.175 (inactive)
z-score [5]: 0.0024 (inactive)

CN(C)CCCCNC(=O)[C@H]1C[C@H]2C(=O)N[C@@H](CCCC[N+](C)(C)C)C(=O)N2[C@H]1c1ccc(O)cc1
composite z-score [1]: -0.0941 (inactive)
composite z-score (XIP peptide (Xip251-270)): 0.674
z-score [2]: -0.449
z-score [3]: -3.64 (inactive)
z-score [4]: -1.31 (inactive)
z-score [5]: -0.989 (inactive)

COc1ccc([Si](C)(C)[C@H]2[C@H](CC(=O)N3Cc4ccccc4C[C@H]3CO)O[C@@]3(C(=O)N(Cc4ccc(N5C(=O)c6cccc7cccc5c67)cc4)c4ccccc43)[C@@H]2C)cc1
composite z-score [1]: 1.23 (inactive)
composite z-score (XIP peptide (Xip251-270)): 0.738
z-score [2]: -1.79
z-score [3]: -2.7 (inactive)
z-score [4]: -1.02 (inactive)
z-score [5]: -0.113 (inactive)

C=C(COC)C(=O)CC[C@H](OC(C)=O)c1ccc(OCCO)cc1
composite z-score [1]: -0.388 (inactive)
composite z-score (XIP peptide (Xip251-270)): 0.58
z-score [2]: -2.39
z-score [3]: -4.76 (inactive)
z-score [4]: -0.559 (inactive)
z-score [5]: -0.357 (inactive)

COc1ccc([Si](C)(C)[C@H]2[C@H](CCO)O[C@@]3(C(=O)N(Cc4ccc(N5C(=O)c6ccccc6Oc6ccccc65)cc4)c4ccccc43)[C@@H]2C)cc1
composite z-score [1]: -0.136 (inactive)
composite z-score (XIP peptide (Xip251-270)): 0.0004
z-score [2]: -1.67
z-score [3]: -1.05 (inactive)
z-score [4]: -0.557 (inactive)
z-score [5]: -0.583 (inactive)

O=c1cccc(-c2ccc(F)cc2)o1
composite z-score [1]: -0.133 (inactive)
composite z-score (XIP peptide (Xip251-270)): 0.472
z-score [2]: 1.07
z-score [3]: -0.287 (inactive)
z-score [4]: 0.454 (inactive)
z-score [5]: 0.606 (inactive)

CCOC(=O)C1=C[C@@H](C(C)(C)C)N(S(=O)(=O)c2ccc(C)cc2)[C@H]1c1ccc(C)cc1
composite z-score [1]: 0.177 (inactive)
composite z-score (XIP peptide (Xip251-270)): 0.325
z-score [2]: -2.07
z-score [3]: -0.0064 (inactive)
z-score [4]: 0.0978 (inactive)
z-score [5]: -0.184 (inactive)

O=C1C2C=CC(C(O)c3ccc4c(c3)OCO4)N(Nc3ccccc3)C2C(=O)N1c1ccccc1 (stereo unspecified)
composite z-score [1]: 0.395 (inactive)
composite z-score (XIP peptide (Xip251-270)): 0.795
z-score [2]: -0.214
z-score [3]: -1.49 (inactive)
z-score [4]: 0.104 (inactive)
z-score [5]: 0.614 (inactive)

CCOC(=O)C1=C[C@@H](C(C)(C)C)N(S(=O)(=O)c2ccc(C)cc2)[C@H]1c1cccc(Cl)c1
composite z-score [1]: -0.248 (inactive)
composite z-score (XIP peptide (Xip251-270)): 0.765
z-score [2]: -2.08
z-score [3]: 0.0204 (inactive)
z-score [4]: 0.347 (inactive)
z-score [5]: -0.136 (inactive)

O=C1[C@@H]2[C@@H](CC(COc3ccccc3)=C3[C@@H](CCc4ccccc4)OB(O)C[C@@H]32)C(=O)N1Cc1ccccc1
composite z-score [1]: 0.318 (inactive)
composite z-score (XIP peptide (Xip251-270)): 0.387
z-score [2]: 1.31
z-score [3]: -5.54 (inactive)
z-score [4]: -0.242 (inactive)
z-score [5]: -0.22 (inactive)

COCCOC(=O)N1C(=O)[C@@]2(c3cc(C#CCNC(N)=O)ccc31)[C@H](c1ccc(O)cc1)N1[C@H](c3ccccc3)[C@H](c3ccccc3)OC(=O)[C@H]1[C@@H]2C(=O)N1CCN(c2ncccn2)CC1
composite z-score [1]: 0.237 (inactive)
composite z-score (XIP peptide (Xip251-270)): 0.796
z-score [2]: -1.71
z-score [3]: 0.0468 (inactive)
z-score [4]: -0.11 (inactive)
z-score [5]: -0.184 (inactive)

COc1cc(NN2C(C(O)c3ccc(I)cc3)C=CC3C(=O)N(c4ccccc4)C(=O)C32)cc(OC)c1OC (stereo unspecified)
composite z-score [1]: 0.204 (inactive)
composite z-score (XIP peptide (Xip251-270)): 0.816
z-score [2]: -0.908
z-score [3]: -4.54 (inactive)
z-score [4]: 0.505 (inactive)
z-score [5]: 0.241 (inactive)

COCCOC(=O)N1C(=O)[C@@]2(c3cc(C#CCC(C(=O)OC)C(=O)OC)ccc31)[C@H](C(=O)NC[C@H](O)c1ccccc1)[C@H]1C(=O)O[C@H](c3ccccc3)[C@H](c3ccccc3)N1[C@@H]2c1ccc(O)cc1
composite z-score [1]: 0.363 (inactive)
composite z-score (XIP peptide (Xip251-270)): 0.724
z-score [2]: -1.84
z-score [3]: -1.61 (inactive)
z-score [4]: -0.129 (inactive)
z-score [5]: -0.117 (inactive)

COCCOC(=O)N1C(=O)[C@@]2(c3cc(C#CCC(C(=O)OC)C(=O)OC)ccc31)[C@H](c1ccc(OCCO)cc1)N1[C@H](c3ccccc3)[C@H](c3ccccc3)OC(=O)[C@H]1[C@@H]2C(=O)Nc1nc2ccccc2s1
composite z-score [1]: 0.0047 (inactive)
composite z-score (XIP peptide (Xip251-270)): 0.59
z-score [2]: -0.512
z-score [3]: 2.1 (inactive)
z-score [4]: -0.365 (inactive)
z-score [5]: -0.632 (inactive)

CC(C)CNC(=O)[C@@]1(c2ccc([N+](=O)[O-])cc2)CC(=O)N(C2CCCCC2)[C@@H]1c1ccc(CO)cc1
composite z-score [1]: 0.32 (inactive)
composite z-score (XIP peptide (Xip251-270)): 0.104
z-score [2]: -0.672
z-score [3]: -2.24 (inactive)
z-score [4]: 0.0803 (inactive)
z-score [5]: 0.515 (inactive)

COCCCNC(=O)[C@@]1(c2ccc([N+](=O)[O-])cc2)CC(=O)N(CC23CC4CC(CC(C4)C2)C3)[C@@H]1c1ccc(CO)cc1I
composite z-score [1]: 1.15 (inactive)
composite z-score (XIP peptide (Xip251-270)): 0.383
z-score [2]: -1.13
z-score [3]: -4.38 (inactive)
z-score [4]: 0.568 (inactive)
z-score [5]: 0.885 (inactive)

COCCOC(=O)N1C(=O)[C@@]2(c3cc(C#CC4=CCCCC4)ccc31)[C@H](c1ccc(O)cc1)N1[C@H](c3ccccc3)[C@H](c3ccccc3)OC(=O)[C@H]1[C@@H]2C(=O)NC[C@H](O)c1ccccc1
composite z-score [1]: 0.816 (inactive)
composite z-score (XIP peptide (Xip251-270)): 0.75
z-score [2]: -1.69
z-score [3]: 1.07 (inactive)
z-score [4]: -0.0889 (inactive)
z-score [5]: 0.129 (inactive)

O=C(O)[C@H]1C[C@H]2C(=O)N[C@@H](Cc3ccccc3)C(=O)N2[C@H]1c1cccc(OCCO)c1
composite z-score [1]: -0.0627 (inactive)
composite z-score (XIP peptide (Xip251-270)): 0.152
z-score [2]: -0.74
z-score [3]: -1.74 (inactive)
z-score [4]: 0.464 (inactive)
z-score [5]: 0.48 (inactive)
